# Measured values from publication PMC7819943, “Rice protein-binding microarrays: a tool to detect cis-acting elements near promoter regions in rice”.
# Over roughly 39,000 sequences, “fluorescence intensity (a.u.)” has its median near 4,300; the highest 2% begin near 39,000. What follows is part of a selection rich in the highest values, with near analogues and random picks from the rest.
# Target: T1, OsSMF1 (Oryza sativa, UniProt Q6ZLB0 1-436)
# T1 sequence: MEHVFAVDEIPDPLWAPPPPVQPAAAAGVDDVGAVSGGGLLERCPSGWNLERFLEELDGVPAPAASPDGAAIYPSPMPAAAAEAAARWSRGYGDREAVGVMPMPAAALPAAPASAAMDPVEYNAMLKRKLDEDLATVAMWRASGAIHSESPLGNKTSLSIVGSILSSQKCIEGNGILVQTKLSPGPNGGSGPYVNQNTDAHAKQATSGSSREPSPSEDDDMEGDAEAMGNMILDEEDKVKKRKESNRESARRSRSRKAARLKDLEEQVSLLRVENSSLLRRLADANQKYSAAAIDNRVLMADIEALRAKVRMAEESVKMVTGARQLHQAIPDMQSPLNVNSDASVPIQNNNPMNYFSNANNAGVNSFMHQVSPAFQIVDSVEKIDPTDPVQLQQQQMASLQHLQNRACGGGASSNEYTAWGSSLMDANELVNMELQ
# Assay: protein-binding microarray (RPBM); PBS, 2% BSA, 51.3 ng/ul salmon testes DNA, 50 uM zinc acetate, 200 nM TF, 25 C, 1 h; high values mean tight binding
# Details: protein: recombinant; tags: N-terminal polyhistidine and DsRed monomer fusion (pET32a); chain copies: 2; label: CyDye5-dUTP incorporated in the synthesized complementary strand; 3' TTTTT single-stranded linker to array surface; dsDNA, one strand shown
# Method in brief: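 Binding signal here means per-feature fluorescence intensity in arbitrary units. The values were read on an Axon 4000B scanner after a custom Agilent array, double-stranded by primer extension with Cy5-dUTP, was incubated with 200 nM protein at 25 °C for 1 h in PBS with 2% BSA, salmon testes DNA and 50 µM zinc acetate, then washed. The proteins were transcription factors with an N-terminal polyhistidine tag and DsRed, expressed in E. coli BL21-CodonPlus and purified on Ni–NTA.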
row,Sequence,binding signal
1,TCGCACCAAGAATTGTTCACCTACCTTCAAAGTTCCAACACGGAGTCACCTAGTGCAG,63300 fluorescence intensity (a.u.)
2,AGGAGGTAGGATAGTTCCCTCCGTAATGGATCGAGGATGTCGGAGTCACCTAGTGCAG,42000 fluorescence intensity (a.u.)
3,CCGCGCCACCTCATGCCGTGACGTGCAGATCCCCTCCTCCCGGAGTCACCTAGTGCAG,7890 fluorescence intensity (a.u.)
4,TCGCCGGGCTTCTCTACGAGTACCTCGTCATCCCGTCCACCGGAGTCACCTAGTGCAG,5700 fluorescence intensity (a.u.)
5,CGCCATCGCCAACGCCAACGCCTCCGCGGACTCCATTGTCCGGAGTCACCTAGTGCAG,3650 fluorescence intensity (a.u.)
6,TTTTGCACACATGTATCATGCTGACGTCAGCATGACGTGGCGGAGTCACCTAGTGCAG,61200 fluorescence intensity (a.u.)
7,CGTCGTGCTCGTCGACGTCGTGCACTCCGTCGCCATCGTGCGGAGTCACCTAGTGCAG,3220 fluorescence intensity (a.u.)
8,GTTCCATTGGTTTGTAATAATGAAGCCTGCCTAGTGCTTTCGGAGTCACCTAGTGCAG,32100 fluorescence intensity (a.u.)
9,CCGTGCTACAGCTGGCTACAAATATGTAGCCCTATGCTCTCGGAGTCACCTAGTGCAG,18300 fluorescence intensity (a.u.)
10,CTGAAACCAACATCCAAGTCATCATGTCCAAGATGTCTCCCGGAGTCACCTAGTGCAG,6640 fluorescence intensity (a.u.)
11,GGCTAGCCAGCGACCGACCGGCGGCCACCGTGGCGGGATTCGGAGTCACCTAGTGCAG,4850 fluorescence intensity (a.u.)
12,CTCTCCTCCTTTCTTCTCCAAGTCAACAGTTCCTACGCTACGGAGTCACCTAGTGCAG,3360 fluorescence intensity (a.u.)
13,ACACTACCAATAGCTGGTACTTATTCAGCACAATAAGCTACGGAGTCACCTAGTGCAG,46400 fluorescence intensity (a.u.)
14,TTGTTCTGTCGATCCATCGGTATCCTGGTCAATTGGCAAGCGGAGTCACCTAGTGCAG,3160 fluorescence intensity (a.u.)
15,TTTGGTTTCCGGCCAAACATTGCCACGCCTAACTTAAGGCCGGAGTCACCTAGTGCAG,5170 fluorescence intensity (a.u.)
16,AGCTCACCGCATTGTAAAGGCCCTTACTAATCTTAGCAAGCGGAGTCACCTAGTGCAG,40300 fluorescence intensity (a.u.)
17,CTCATCTCAAGCTTTTCTCTCTCTCTCTCTCTTTGCACTACGGAGTCACCTAGTGCAG,4680 fluorescence intensity (a.u.)
18,CGTGCGACCCAGATCTCGCCACGTATGCGCGCGGATCGGCCGGAGTCACCTAGTGCAG,10800 fluorescence intensity (a.u.)
19,GTCTTTCCGAGTGGTGGCGGCGGTGGCTGATCTGCTTGTGCGGAGTCACCTAGTGCAG,3420 fluorescence intensity (a.u.)
20,AGGGCGAGGAGGCGCTTGAGGGCGTCGAGCTTGTCGGCATCGGAGTCACCTAGTGCAG,28400 fluorescence intensity (a.u.)
21,ACGACGACGACGTCGACGTGTGAACCAGTCAACTGCCACGCGGAGTCACCTAGTGCAG,8590 fluorescence intensity (a.u.)

row,Sequence,binding signal
1,AGACACTTTTGCAGGGATTGCTCAGACTTAGTTTCAGAGTCGGAGTCACCTAGTGCAG,3940 fluorescence intensity (a.u.)
2,TCCAAGAAAGAAAGGAGAATTATCCGGCAGTTTCAGAGGTCGGAGTCACCTAGTGCAG,22200 fluorescence intensity (a.u.)
3,GAAAGTGGACGCGCGCGGTCTGGCGTCACCTGGGCCGAAACGGAGTCACCTAGTGCAG,3320 fluorescence intensity (a.u.)
4,CCACGGGCTACAAAGCACGCGCGTCACTCGCTCTCGCGGCCGGAGTCACCTAGTGCAG,4390 fluorescence intensity (a.u.)
5,TAAACAGGGCCCTACTGTCATCACGTCGATGTTGAGTTTACGGAGTCACCTAGTGCAG,4070 fluorescence intensity (a.u.)
6,TTTCAGTAGCGTCGGCTGCTCTATCTACTTGCATTGCCTGCGGAGTCACCTAGTGCAG,41000 fluorescence intensity (a.u.)
7,ATTCAGTGCAGCAGCTGCAGGCCAAGCAGGCAGCACAGCACGGAGTCACCTAGTGCAG,3610 fluorescence intensity (a.u.)
8,TTTTCTATCACATCGTTTTAATTTCAATCAAACTTCCAATCGGAGTCACCTAGTGCAG,45300 fluorescence intensity (a.u.)
9,CACAACTTTTGATTTCAGGACATATGTGTTCAGCTTTCCTCGGAGTCACCTAGTGCAG,3370 fluorescence intensity (a.u.)
10,TCAGTAGGCCAGTAGCTAGCTGCTGCCTTCACACATCAATCGGAGTCACCTAGTGCAG,3160 fluorescence intensity (a.u.)
11,GCTGCCAGCGCCGCCGCCACCTGTGTCGGCACGCGAGCGCCGGAGTCACCTAGTGCAG,3350 fluorescence intensity (a.u.)
12,ATGAACTAAACGCACCCTTGTAAGTCTGACACACTGTGGACGGAGTCACCTAGTGCAG,3720 fluorescence intensity (a.u.)
13,TGAGAGAGAATTGCATTTTATGACATGCCCATATGATGATCGGAGTCACCTAGTGCAG,17600 fluorescence intensity (a.u.)
14,ATGAAAGGGAATGTGTGGTGGAGGAGGTGGCTGAGAGATTCGGAGTCACCTAGTGCAG,3340 fluorescence intensity (a.u.)
15,AGAAGAAGAGGAAGCTGTGGGTCAGGTGGGTTTCCGCCCACGGAGTCACCTAGTGCAG,41300 fluorescence intensity (a.u.)
16,CACGTGTTTTCTCGATGTCCACGTGGTGATGTGGAATTGTCGGAGTCACCTAGTGCAG,14800 fluorescence intensity (a.u.)
17,GGTCTGGCGATGGAGCCTCCCGCCGGAGACGCCGCGCCGTCGGAGTCACCTAGTGCAG,3540 fluorescence intensity (a.u.)
18,AGCAAGCAAAGCCGAAGAATTGTTACACGGCCAAAGTGGACGGAGTCACCTAGTGCAG,41200 fluorescence intensity (a.u.)
19,CCATCTGCGGCGTACTTGCCACTTTTCTTCGATCGGCACCCGGAGTCACCTAGTGCAG,3550 fluorescence intensity (a.u.)
20,CTTGCCGTCGACGCGAAGGAACCGCCACCCGACGTCAGCTCGGAGTCACCTAGTGCAG,5610 fluorescence intensity (a.u.)
21,ATCCGGTTTTATCCGACGTGGCGGCTGAGTCGGCGCGGGACGGAGTCACCTAGTGCAG,30700 fluorescence intensity (a.u.)
